Screens as filed in PubChem.
KKLEB tox: cytotoxicity in KKLEB CF airway cells, primary screen, cytotoxicity control for CF NF-kB inhibitor project, cell-based, uHTS, fluorescence assay plates; 360,000 compounds, 0.36% hits; KKLEB CF airway cells viability, ATPlite luminescence, overnight; active compounds read low; cells stimulated with P. aeruginosa culture filtrate; activity change (cytotoxicity), % at 5 µM;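 active = corrected activity change at or below -50% at 5 µM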
MITF TRPM1 inh: inhibitors of MITF-dependent TRPM1 promoter reporter, primary screen, cell-based, SK-MEL-5, single point, luciferase | inhibition, % at 12.5 µM | SK-MEL-5 TRPM1 promoter luciferase, 24 h | 330,000 compounds, 0.83% hits;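 active = mean inhibition across replicates of 60% or more, whatever share of single replicates reaches that level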
CF NFkB inh: inhibitors of PAF-induced NF-kB signaling, primary screen, cell-based, GFP fluorescence, uHTS | KKLEB NF-kB-GFP reporter, GFP fluorescence overnight | inhibition, % at 5 µM | 360,000 compounds, 0.86% hits | AID 588850, 2011;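 active = at least 50% inhibition at 5 µM, scaled per plate between neutral and stimulator controls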;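 note: PAF is a Pseudomonas aeruginosa culture filtrate used as stimulus; plate controls were PAF-stimulated DMSO wells for no effect and unstimulated DMSO wells for full effect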
Shn3 3UTR inh: reduction of Shn3 3'UTR firefly luciferase signal, primary screen, Schnurri-3 inhibitor project, cell-based, Clone20 osteoblasts, set 2; Clone20 osteoblast Shn3 3'UTR firefly luciferase, 24 h; inhibition, % at 12.5 µM; 360,000 compounds, 0.52% hits;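 active = mean inhibition of at least 75% with every replicate also reaching 75%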;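 note: 0% = median of neutral control wells and 100% = pilot-screen positive control compound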
HIF-2a block: HIF-2a reporter inhibitors, primary screen, luminescence, 786-0 RCC cells | AID 624352, 2012 | 786-0 RCC cells HIF-2a reporter, luciferase luminescence, overnight | 360,000 compounds, 0.72% hits | inhibition, % at 18.8 µM;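 active = inhibition of the luminescence signal of 40% or more relative to plate controls, in a single-dose primary screen at 18.75 µM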
Peg3 prom inh-1: Peg3 promoter-driven luciferase inhibitors, primary screen, cell-based, HeLa, luciferase luminescence | HeLa PEG-Prom luciferase reporter, overnight | inhibition, % at 20 µM | 360,000 compounds, 1.7% hits;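 active = inhibition of at least 50% at 20 µM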
Peg3 prom inh-2: Peg3 promoter reporter inhibitors, retest, confirmation, cell-based, HeLa, luciferase reporter, single concentration | shares compounds with Peg3 prom inh-1 | HeLa PEG-Prom luciferase reporter, luminescence, overnight | inhibition, % at 20 µM | 1,300 compounds, 84% hits | AID 602417, 2012;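 active = at 20 µM dose, 40% or more inhibition averaged across four replicates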
CF NFkB inh conf: inhibitors of PAF-induced NF-kB signaling, retest, confirmation, cell-based, GFP fluorescence, single concentration; shares compounds with CF NFkB inh; KKLEB CF airway cells, overnight; inhibition, % at 5 µM; 1,300 compounds, 64% hits; AID 602472, 2012; in the data active = inhibition above about 40%;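 note: stimulus PAF is a Pseudomonas aeruginosa filtrate and not platelet activating factor; plate controls were DMSO wells with stimulus for no effect and unstimulated DMSO wells for full effect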
Mdm2 MdmX conf: retested Mdm2-MdmX interaction blockers, confirmation, cell-based, luminescence, single concentration, set 2. shares compounds with HIF-2a block. SaOS-2 split-luciferase Mdm2/MdmX complementation. inhibition, % at 8 µM. 740 compounds, 99% hits. AID 504601, 2011;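 active = mean inhibition of the luminescence signal across two replicates at or above 26 percent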
Target sequence (O15151 whole entry, looked up): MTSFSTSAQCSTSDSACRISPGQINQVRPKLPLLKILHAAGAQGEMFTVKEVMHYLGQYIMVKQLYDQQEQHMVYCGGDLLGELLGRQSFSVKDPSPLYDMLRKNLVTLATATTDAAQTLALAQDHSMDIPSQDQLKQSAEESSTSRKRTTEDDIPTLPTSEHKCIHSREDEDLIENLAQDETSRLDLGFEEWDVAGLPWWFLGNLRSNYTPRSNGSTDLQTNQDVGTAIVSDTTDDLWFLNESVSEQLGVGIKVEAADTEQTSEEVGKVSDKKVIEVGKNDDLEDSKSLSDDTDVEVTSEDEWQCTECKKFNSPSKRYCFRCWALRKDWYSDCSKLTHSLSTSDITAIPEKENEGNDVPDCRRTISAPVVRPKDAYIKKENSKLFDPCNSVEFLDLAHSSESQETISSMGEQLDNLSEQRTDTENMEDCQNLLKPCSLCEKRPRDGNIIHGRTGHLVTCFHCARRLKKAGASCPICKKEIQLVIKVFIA
Target sequence (Q00987 whole entry, looked up): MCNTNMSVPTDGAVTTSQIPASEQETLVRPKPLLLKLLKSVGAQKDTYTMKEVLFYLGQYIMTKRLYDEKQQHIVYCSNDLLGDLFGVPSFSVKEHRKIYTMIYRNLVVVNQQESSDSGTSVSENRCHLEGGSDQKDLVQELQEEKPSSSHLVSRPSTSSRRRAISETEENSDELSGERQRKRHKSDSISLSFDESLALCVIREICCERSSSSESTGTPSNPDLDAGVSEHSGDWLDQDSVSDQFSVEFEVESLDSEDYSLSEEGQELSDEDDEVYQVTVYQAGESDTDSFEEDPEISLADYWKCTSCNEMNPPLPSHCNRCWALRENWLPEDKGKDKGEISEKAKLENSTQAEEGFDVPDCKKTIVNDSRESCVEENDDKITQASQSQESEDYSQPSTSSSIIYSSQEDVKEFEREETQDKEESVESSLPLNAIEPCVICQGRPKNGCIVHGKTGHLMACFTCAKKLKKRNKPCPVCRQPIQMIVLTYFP
HIF-2a conf: HIF-2a reporter inhibitor retest, confirmation, luminescence, 786-0 RCC cells. shares compounds with HIF-2a block. HIF-2a luciferase reporter luminescence, overnight. inhibition, % at 18.8 µM. 1,800 compounds, 56% hits;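 active = mean inhibition across four replicates of at least 40 percent at the single tested concentration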
HIF-1a counter: HIF-1a luciferase reporter signal reduction – MiaPaCa-2 cells, single concentration, counter-screen for HIF-2a inhibitor project, confirmation. shares compounds with HIF-2a block. MiaPaCa-2 HIF-1a luciferase reporter, desferoxamine, overnight. inhibition, % at 18.8 µM. 1,800 compounds, 72% hits;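 active = mean inhibition of the reporter signal across four replicates at the single tested dose of 50% or more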
* hit, by the source's call; . = no result given. Shown are actives, neighbours in structure and some others; about 2.7% of the full set was active somewhere.

SMILES	KKLEB tox	MITF TRPM1 inh	CF NFkB inh	Shn3 3UTR inh	HIF-2a block	Peg3 prom inh-1	Peg3 prom inh-2	HIF-2a conf	HIF-1a counter	others
O=C(Nc1cccc(-c2ccc(N3CCCCC3)nn2)c1)C(F)(F)F	-42.7	62.3*	-2.3	81.9	73.5*	76.8*	75.1*	88.3*	73.1*
O=C1C=CC(=O)N1c1ccc(-c2nc3ccccc3o2)cc1	-24.7	.	50.8*	80.4	-96.3	108.0*	97.3*	.	.	CF NFkB inh conf=10.3
CCc1nc2ccc(C(=O)Nc3cccc(OC)c3)cn2c1N(C)Cc1ccc(OC)cc1	-5.0	.	14.8	10.2	-11.2	30.7	.	.	.
Cc1ccc2nc(-c3ccccc3)cn2c1	5.3	87.7*	-14.0	84.1	72.6*	89.1*	77.5*	88.5*	83.8*
CCOC(=O)c1ccc2nc(Nc3nc4ccc(F)cc4s3)sc2c1	-9.5	96.4*	25.0	34.5	90.7*	95.9*	93.1*	93.4*	72.5*
COc1ccccc1Nc1nc(-c2sc(NC(=O)c3ccco3)nc2C)cs1	-2.7	46.1	32.1	12.6	6.6	70.5*	58.0*	.	.
Cc1ccc2nc(NC(=O)c3ccco3)sc2c1	-23.1	57.0	-13.1	48.3	47.9*	68.9*	30.6	71.0*	67.8*
O=c1c2ccccc2cnn1-c1nc2ccccc2[nH]1	-50.7*	93.3*	-13.9	87.6*	92.2*	107.5*	94.9*	94.5*	98.6*
COc1ccc(CCNC(=O)c2cc([C@@H](NC(=O)OC(C)(C)C)C(C)C)sc2N)cc1OC	.	.	.	.	-5.2	.	.	.	.
COc1cc(-c2cc(C(=O)Nc3cc(S(=O)(=O)N4CCOCC4)ccc3C)c3ccccc3n2)cc(OC)c1OC	-7.2	-9.6	15.0	17.4	12.6	53.5*	53.3*	.	.
NC(=O)c1oc2ccccc2c1NC(=O)c1ccc(F)cc1	3.3	.	-46.6	4.8	7.8	11.6	.	.	.
COc1ccc(C(C(=O)Nc2ccc(F)cc2)N2CCN(c3cccc(C(F)(F)F)n3)CC2)cc1 (stereo unspecified)	.	.	.	.	0.4	.	.	.	.
COc1ccc(OCc2cccc(C(=O)O)c2)cc1	-5.0	96.7*	0.5	93.6*	92.5*	96.2*	90.5*	97.0*	7.0	Mdm2 MdmX conf=93.0*
CC1(C(=O)Nc2ccc3c(c2)OCCO3)CSCC(=O)N1C1CC1 (stereo unspecified)	.	.	.	.	12.6	.	.	.	.
CCc1nc2c(OCc3cccc(OC)c3)cccn2c1N(C)C(=O)c1ccc(OC)cc1	0.5	.	-8.4	7.2	7.6	9.5	.	.	.
COC(=O)c1ccc(COc2cccn3c(N(C)C(=O)CCC4CCCC4)c(C)nc23)cc1	-7.9	.	10.3	33.7	2.8	22.8	.	.	.
CC1CCN(c2ccc(-c3cccc(NC(=O)C(F)(F)F)c3)nn2)CC1	-65.6*	28.3	21.6	82.9	88.1*	85.9*	87.2*	93.5*	92.7*
CCCCN(C(C)=O)c1c(CC)nc2ccc(C(=O)NCCOc3ccc(OC)cc3)cn12	1.0	.	9.6	-14.1	4.7	7.1	.	.	.
CS(=O)(=O)c1ccc2nc(NC(=O)CCS(=O)(=O)c3ccccc3)sc2c1	0.3	19.1	75.1*	9.5	19.0	71.2*	46.6*	.	.	CF NFkB inh conf=63.6*
Cc1cccc(Cc2cccc(C)c2O)c1O	-2.2	.	1.8	-14.7	-4.8	11.0	.	.	.
CCOc1ccccc1NC(=O)c1cc(-c2cc(OC)c(OC)c(OC)c2)nc2ccccc12	-7.7	9.6	-8.4	-1.7	11.5	45.2	.	.	.
O=C1CSC(=S)N1Cc1cccnc1	-21.9	22.5	20.6	19.0	46.6*	95.8*	50.1*	.	.	Mdm2 MdmX conf=100.7*
O=[N+]([O-])c1c(NCCCO)cc(N2CCCCCC2)c2nonc12	4.2	-4.2	-8.9	28.2	10.3	22.2	.	.	.
Cc1cc2cc(CCNC(=O)C(=O)c3c[nH]c4ccccc34)c(=O)[nH]c2cc1C	-0.5	12.0	59.2*	26.6	12.7	59.2*	59.3*	.	.	CF NFkB inh conf=52.2*
CC(C)CC1C(=O)N(Cc2cn(CC3CCCCC3)nn2)CCS(=O)(=O)N1Cc1ccc(-c2cccc(C#N)c2)cc1 (stereo unspecified)	4.1	32.3	23.7	28.3	13.2	29.9	.	.	.
SMILES	KKLEB tox	MITF TRPM1 inh	CF NFkB inh	Shn3 3UTR inh	HIF-2a block	Peg3 prom inh-1	Peg3 prom inh-2	HIF-2a conf	HIF-1a counter	others
CCc1nc(Sc2nnnn2-c2ccccc2)c2c3c(sc2n1)CCCC3	-19.3	3.9	59.3*	-0.6	34.4	59.8*	60.6*	.	.	CF NFkB inh conf=28.4
CCOC(=O)c1c(NC(C)=O)sc2c(OCC(O)CN(CC)CC)c(Br)ccc12 (stereo unspecified)	-13.0	8.3	-28.7	-1.7	77.9*	85.6*	97.8*	4.0	105.6*
CCOc1ccc(NC(=O)c2ccccn2)cc1	-30.7	61.7*	-17.2	47.5	55.9*	66.6*	46.4*	70.1*	71.3*
OC[C@@H]1CN(Cc2ccc(F)cc2)C[C@H](n2cnc3c(N4CCN(c5ccccc5)CC4)ncnc32)O1	6.1	.	-3.6	16.2	-11.8	17.2	.	.	.
O=C1c2ccccc2S(=O)(=O)N1Cc1nc2ccccc2s1	-0.6	70.4*	1.2	38.8	67.5*	93.4*	57.8*	76.3*	74.8*
Cc1cc(C(=O)Nc2nc(-c3ccccn3)cs2)ccc1[N+](=O)[O-]	7.0	6.8	14.2	33.0	-115.6	-3.3	.	.	.
CC12CCC(/C(=C/NNc3ccc([N+](=O)[O-])cc3[N+](=O)[O-])C1=O)C2(C)C (stereo unspecified)	-17.9	.	19.1	13.2	3.1	-1.4	.	.	.
CNC(=O)COC(=O)c1ccccc1C(=O)c1ccc(Cl)c([N+](=O)[O-])c1	-40.3	89.2*	90.5*	38.6	71.3*	100.1*	98.9*	30.2	104.0*	CF NFkB inh conf=111.7*
